Source: PubChem (National Center for Advancing Translational Sciences (NCATS))
This is a sample that favours compounds with a hit; in the whole collection about 11% have one here.
G9a block: inhibitors of human histone lysine methyltransferase G9a; G9a H3K9 monomethylation, AlphaScreen, 2 h; Q96KQ7; Potency, µM (titrated, usually from 102 µM), without a hit: at the highest dose activity, negative = inhibition, hits mostly inhibitors; 350,000 tested, 8.8% active; AID 504332; note: % is set by controls: 0 for no effect and ±100 for the full control effect; nearly all actives have a fitted effect of over 75% in size
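Chemiluminescent proximity detection of H3K9 monomethylation, read after 10 min bead incubation in the dark. Reaction: 20 nM G9a, 500 nM biotin-H3K9 peptide, 20 uM SAM cofactor, 2 h, room temperature, following 15 min enzyme-compound preincubation.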
HP1b chromo inh: inhibitors of HP1-beta chromodomain binding to methylated histone tails; P83916; AlphaScreen HP1-beta / biotin-H3K9me3 peptide binding; Potency, µM (top dose mostly 114 µM), for inactives: top-dose activity change, negative = inhibition, most hits filed as inhibitors; 390,000 tested, 0.56% active; note: nearly all actives have a fitted effect of over 70% in size
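HP1-beta protein (50 nM final) preincubated 30 min at room temperature with biotinylated H3(1-18)K9me3 peptide (50 nM) in PBS pH 7.4, 0.01% Tween-20, then compound added for 30 min. AlphaScreen streptavidin donor/nickel chelate acceptor beads (10 ug/mL final), 30 min dark, luminescence read.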
BAZ2B block: blocks human BAZ2B; Q9UIF8; AlphaScreen BAZ2B-H3K14Ac peptide displacement; Potency, µM (highest dose often 114 µM), without a hit: at the top dose activity change, negative = inhibition, actives largely listed as inhibitors; 360,000 tested, 4.4% active; AID 504333; note: % is set by controls: 0 for no effect and ±100 for the full control effect; nearly all actives have a fitted effect of over 60% in size
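Protein-peptide AlphaScreen: BAZ2B 50 nM, b-H3K14Ac 50 nM, 1x PBS pH 7.4 + 0.01% Tween-20. Preincubation 30 min RT; cpd 30 min RT (top 110 uM); beads 20 min RT, light-protected.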
PLK1 PBD inh: blocks phosphopeptide binding to human PLK1 polo-box domain; Potency, µM, for inactives: max response, negative = inhibition, most hits filed as inhibitors; Plk1 PBD binding of FITC phosphopeptide, fluorescence polarization; P53350; 360,000 tested, 2.8% active; AID 720504; note: series mostly up to about 57 µM; % is set by controls: 0 for no effect and ±100 for the full control effect; nearly all actives have a fitted effect of over 65% in size
JMJD2A Tudor inh: inhibitors of human JMJD2A Tudor domain. O75164. AlphaScreen JMJD2A-Tudor / H3K4me3 peptide binding. Potency, µM (doses to about 114 µM), without a hit: top-dose activity change, negative = inhibition, usual class: inhibitors. 390,000 tested, 4.4% active. AID 504339; note: % is set by controls: 0 for no effect and ±100 for the full control effect; nearly all actives have a fitted effect of over 50% in size
Target sequence (O75164 whole entry, looked up, the tested form may be a part): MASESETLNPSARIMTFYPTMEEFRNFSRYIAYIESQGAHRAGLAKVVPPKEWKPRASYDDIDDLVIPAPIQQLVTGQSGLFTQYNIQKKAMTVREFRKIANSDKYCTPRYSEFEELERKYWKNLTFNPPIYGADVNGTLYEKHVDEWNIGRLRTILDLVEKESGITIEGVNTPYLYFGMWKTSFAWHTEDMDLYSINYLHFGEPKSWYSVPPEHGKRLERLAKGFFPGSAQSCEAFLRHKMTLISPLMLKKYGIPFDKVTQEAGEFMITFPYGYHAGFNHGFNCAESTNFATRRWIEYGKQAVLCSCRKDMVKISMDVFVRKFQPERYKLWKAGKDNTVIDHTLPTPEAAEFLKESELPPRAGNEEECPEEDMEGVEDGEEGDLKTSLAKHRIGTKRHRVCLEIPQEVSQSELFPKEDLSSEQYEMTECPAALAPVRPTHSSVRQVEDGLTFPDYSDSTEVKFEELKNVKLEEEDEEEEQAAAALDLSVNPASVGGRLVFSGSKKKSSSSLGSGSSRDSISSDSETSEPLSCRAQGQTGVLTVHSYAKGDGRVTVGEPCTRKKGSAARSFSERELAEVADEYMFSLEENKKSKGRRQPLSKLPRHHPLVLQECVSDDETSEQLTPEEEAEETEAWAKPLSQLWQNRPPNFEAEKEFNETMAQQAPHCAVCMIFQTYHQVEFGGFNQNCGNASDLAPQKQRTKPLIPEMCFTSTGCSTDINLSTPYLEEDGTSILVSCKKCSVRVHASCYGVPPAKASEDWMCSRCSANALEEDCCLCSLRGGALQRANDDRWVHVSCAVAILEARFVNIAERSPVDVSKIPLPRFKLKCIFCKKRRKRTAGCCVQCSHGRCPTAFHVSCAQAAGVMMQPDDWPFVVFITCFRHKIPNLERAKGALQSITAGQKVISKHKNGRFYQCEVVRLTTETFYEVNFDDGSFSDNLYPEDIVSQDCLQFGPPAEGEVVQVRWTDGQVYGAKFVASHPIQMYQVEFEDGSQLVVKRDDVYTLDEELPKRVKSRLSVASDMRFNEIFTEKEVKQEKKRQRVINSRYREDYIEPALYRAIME
VDR inhibitor: inhibitors of human vitamin D receptor. 400,000 tested, 0.93% active. VDR-SRC2-3 peptide fluorescence polarization, 2 h. Potency, µM, without a hit: max response, negative = inhibition, hits mostly inhibitors; note: % is set by controls: 0 for no effect and ±100 for the full control effect
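Inhibition of the VDR/SRC2-3 peptide interaction is quantified by fluorescence polarization. Compounds (23 nl, pintool) incubate with the reagents for 2 hours at ambient room temperature.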
* = called active by the depositor; ? = inconclusive; nt = no result given; ! = not active in a repeat; [ ] = another dose, or the depositor's remark. Calls come from the whole dose curve; as a rule, active = well fitted curve in the direction sought with a large enough effect; inconclusive = small, poorly fitted or top-dose-only effect, or another doubt; inactive = no such curve, though single readings can be large; an effect the other way counts as inactive or inconclusive. Potency is the fitted concentration of half-maximal effect.

SMILES	G9a block	HP1b chromo inh	BAZ2B block	PLK1 PBD inh	JMJD2A Tudor inh	VDR inhibitor
Cc1ccc2c(C)nc(/N=C(\N)NC(=O)N3c4ccccc4Sc4ccccc43)nc2c1	6%[59 µM]	-6%	-4%	-8%	-28%	1%
O=C(CCCCCCCC(=O)NNC(=O)Nc1ccccc1)NNC(=O)Nc1ccccc1	-48%[59 µM]	4%	79µM*	-13%	79µM*	-15%
COc1cc2nc(N(C)CCCNC(=O)[C@@H]3CCCO3)nc(N)c2cc1OC	11%[21.5 µM]	nt	nt	nt	nt	-5%
Cc1ccc(-c2ccc(NC(=O)C3C4C=CC(C4)C3C(=O)O)cc2)o1 (stereo not given)	16µM*	14%	?	-5%	-32%	9%
COc1ccc(NC(=O)CNS(=O)(=O)c2cccs2)cc1	-49%	11%	-5%	-6%	5%	-10%
CC(C)c1ccc2[nH]c3nc(SCC(=O)N4CCOCC4)nnc3c2c1	-45%	31%	-5%	-3%	?	-4%
Cc1ccc(Cn2ncc3c(N4CCN(Cc5ccc(Cl)cc5)CC4)ncnc32)cc1	35µM*	19%	-33%	-6%	-22%	-15%
CCOC(=O)c1ccc(NC(=O)c2cnc(N3CCCC3)nc2C)cc1	8%[12.7 µM]	45%	0%	nt	8%	16%
Cc1onc(-c2ccccc2)c1C(=O)N1CCCC1	55%	32%	50µM*	-11%	-17%	-5%
Cc1ccc(-c2cc(-c3n[nH]c(=S)n3C)c3ccccc3n2)cc1	2µM*	-30%	?	?	?	-15%
COc1ccc2[nH]c(C(=O)N3CCC(CO)(Cc4cccc(C(F)(F)F)c4)CC3)c(C)c2c1	79µM*	11%	-38%	4%	-29%	-15%
CC(C)(C)Nc1oc(-c2ccccc2)nc1-c1cccc2ccccc12	nt	nt	nt	nt	nt	9%
Oc1ccc(O)c(Cc2nc3ccccc3[nH]2)c1	3.2µM*	?	-34%	-17%	10µM*	5%
O=C1CCc2cc(NS(=O)(=O)c3ccc(F)cc3)cc3c2N1CCC3	?	9%	9%	-1%	-15%	-4%
Cc1ccccc1OCCNc1cc(N2CCNCC2)ccc1[N+](=O)[O-]	32µM*	nt	?	nt	nt	nt
Cc1nn(CC(=O)Nc2ccc(OC(F)(F)F)cc2)c(=O)c2c(C)n(-c3ccc(Cl)cc3)nc12	9%[59 µM]	16%[57 µM]	3%	nt	-11%	-3%
COC(=O)c1c(NC(=O)/C=C/C(=O)O)sc(C)c1-c1ccc(C(C)C)cc1	?	4%	?	38µM*	-29%	25µM*
N#Cc1sc(=O)[nH]c1Cl	nt	17%	nt	?	89µM*!	79µM*
O=C(c1cc(-c2cccc(O)c2)on1)N1CCN(C(c2ccccc2)c2ccccc2)CC1	45µM*	9%	-8%	6%	?	-11%
Nc1nc(CSC(=S)N2CCOCC2)nc(Nc2ccccc2)n1	0%[59 µM]	32%	-23%	3%	-14%	5%
COc1ccc(-n2ccnc(SCC(=O)NCc3ccccc3Cl)c2=O)cc1	-10%	44%	-12%	?	5%	?
Cc1ccc(S(=O)(=O)NCCc2nnc3ccc(SCC(=O)Nc4ccc(OC(F)(F)F)cc4)nn23)cc1	-3%[59 µM]	33%	-1%	nt	-3%	7%
O=C(CSc1nc2c(oc3ccccc32)c(=O)n1Cc1ccco1)Nc1ccccc1Cl	8%[59 µM]	12%	-2%	nt	-15%	-3%
CN1CCN(C(=O)C(N)Cc2ccccc2)CC1 (stereo not given)	-9%	26%	-15%	0%	7%	-10%
CCN(CC(=O)NC1CCS(=O)(=O)C1)S(=O)(=O)c1ccc(C)c(C)c1 (stereo not given)	5%[59 µM]	17%	22%	-6%	-5%	-12%
SMILES	G9a block	HP1b chromo inh	BAZ2B block	PLK1 PBD inh	JMJD2A Tudor inh	VDR inhibitor
CCOC(=O)c1ccc(NC(=O)CNNC(=O)COc2ccccc2C)cc1	nt	22%	nt	-5%	-27%	-22%
CC(C)S(=O)(=O)c1cnc(-c2ccccn2)nc1N	-5%	17%	56µM*	-7%	50µM*	-6%
Cc1ccc(NC(=O)CCS(=O)(=O)c2ccc(Br)cc2)nc1	8%	3%	8%	12µM*	20µM*	50µM*
COc1ccc(Cl)cc1NC(=O)CN(C)C(=O)c1ccc(C)s1	?	3%	11%	-1%	-19%	-8%
CC(C)(C)c1ccc(OCCCn2ccnc2)cc1	22µM*	?	50µM*	-4%	25µM*	3%
COc1ccc(CN2CCN(C(=O)c3cccnc3)CC2)cc1Br	18µM*	?	35µM*	-3%	3.2µM*	-2%
S=C(Nc1ccc(N2CCOCC2)cc1)Nc1ccc2snnc2c1	28µM*	-13%	-32%	-23%	?	-15%
C/C(=N\Nc1ccc([N+](=O)[O-])cc1[N+](=O)[O-])c1ccc(-n2nncc2C(C)(C)C)cc1	7.1µM*	?	?	-1%	?	6%
Cc1cccnc1NCc1ccc(O)c2ncccc12	1.8µM*	-15%	13µM*	19µM*	22µM*	-23%
Cc1ccc(C(=O)Nc2cccnc2)cc1NC(=O)c1ccco1	-3%[59 µM]	16%	6%	-2%	-16%	6%
C=CCc1ccc(OCCOCCOc2ccc(C)cc2[N+](=O)[O-])c(OC)c1	35%	51%	5%	-11%	-14%	3%
COCCNC(=O)CN1CCN(C(c2ccccc2)c2ccccc2)CC1	14µM*	?	?	-10%	8.9µM*	26%
O=C(On1c(-c2ccccc2)nc2ccccc2c1=O)c1ccco1	?	-4%	-29%	17µM*	89µM*	-24%
O=C(CNC(=O)c1ccccc1)N=Nc1c(O)[nH]c2ccc(Br)cc12	-39%	109%	-36%	-4%	-6%	13%
CC(C)NC(=O)N1CCCC2(CCN(C(=O)c3cc(C(F)(F)F)cc(C(F)(F)F)c3)CC2)C1	5%[12.7 µM]	nt	nt	nt	nt	-1%
CCOc1ccc(C(=O)NC2C(=O)N3C(C(=O)O)=C(COC(C)=O)CSC23)cc1OCC (stereo not given)	?	20%	-1%	-23%	-13%	?
O=C(NCCc1nc2ccccc2[nH]1)/C(=C/c1ccco1)NC(=O)c1ccccc1Br	?	27%	-10%	6%	-22%	-12%
Cc1ccc(-n2c(CNC(=O)c3cccs3)nnc2SCC(=O)NO)cc1	-4%	56%	-36%	-8%	-2%[11.4 µM]	3%
CCc1ccccc1NC(=O)Nc1ccc2snnc2c1	11%[59 µM]	26%	-3%	nt	8%	-8%
COc1ccc(C2C(C(=O)c3cccs3)=C(O)C(=O)N2CCN2CCOCC2)c(OC)c1 (stereo not given)	50µM*	9%	-20%	-7%	-23%	-6%
O=C(CSc1ccccc1C(=O)O)NCc1ccco1	59%[59 µM]	37%	?	-8%	-3%	9%
COc1ccc(-c2oc3ccccc3c(=O)c2OCC(=O)O)cc1	2%	-14%	-32%	12µM*	?	-22%
